Results reported in PubChem BioAssay (NCATS).
Records with an inconclusive call do not appear. A call without a number means that no potency is given here. Values without a mark were called inactive. Activity calls are given as the source filed them. Unless noted, calls follow the shape of the dose curve; as a rule, active = well fitted curve in the direction sought with a large enough effect; inconclusive = small, poorly fitted or top-dose-only effect, or another doubt; inactive = no such curve, though single readings can be large; an effect the other way counts as inactive or inconclusive.

What was measured:
[1] = target: Aldehyde dehydrogenase, mitochondrial (Homo sapiens) (UniProt P05091); assay: qHTS for Inhibitors of the Aldehyde Dehydrogenase Family (ALDH2) Validation screens (AID 2061302; active = well fitted inhibition curve with a large enough effect; title and protocol of this record describe different tests)
[2] = target: Retinaldehyde dehydrogenase 3 (Homo sapiens) (UniProt P47895); assay: qHTS for Inhibitors of the Aldehyde Dehydrogenase Family (ALDH1A3) Validation screen (AID 2061312); also: nearly all actives have a fitted effect of over 45% in size
[3] = target: Aldehyde dehydrogenase, mitochondrial (Homo sapiens) (UniProt P05091); assay: qHTS for Inhibitors of the Aldehyde Dehydrogenase Family (ALDH2) Confirmatory screens (AID 2061303; active = well fitted inhibition curve with a large enough effect; title and protocol of this record describe different tests; also: nearly all actives have a fitted effect of over 45% in size; also: potency is read from the fitted curve at half-maximal effect)
[4] = target: Retinaldehyde dehydrogenase 3 (Homo sapiens) (UniProt P47895); assay: qHTS for Inhibitors of the Aldehyde Dehydrogenase Family (ALDH1A3) Confirmatory screens (AID 2061311); also: potency is read from the fitted curve at half-maximal effect; nearly all actives have a fitted effect of over 60% in size
[5] = target: Retinal dehydrogenase 2 (Homo sapiens) (UniProt O94788); assay: qHTS for Inhibitors of the Aldehyde Dehydrogenase Family (ALDH1A2) Confirmation screens (AID 2061314); also: nearly all actives have a fitted effect of over 65% in size; also: potency is read from the fitted curve at half-maximal effect
[6] = BET inhibitor-based combinations targeting novel dependencies in MECOM-rearranged (r) AML: SET-2 cell line (AID 2202231); settings: SET-2 AML cells viability, CellTiter-Glo luminescence, 48 h; viability: active compounds read low, concentration not given here; also: nearly all actives have a fitted effect of over 35% in size; also: potency is read from the fitted curve at half-maximal effect
Procedure, shortened: (§1)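 Readout: CellTiter-Glo luminescence. Exposure: 48 h, 11 concentrations, 500 cells/well. Metric: AUC and within-line Z-AUC after DMSO/empty-well normalization.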

[7] = BET inhibitor-based combinations targeting novel dependencies in MECOM-rearranged (r) AML: OCI-AML3 cell line (AID 2202232); settings: Potency: OCI-AML3 viability; also: series mostly up to about 46 µM; nearly all actives have a fitted effect of over 35% in size
Procedure, shortened: as §1

[8] = BET inhibitor-based combinations targeting novel dependencies in MECOM-rearranged (r) AML: HNT-34 cell line (AID 2202234); also: nearly all actives have a fitted effect of over 35% in size
Procedure, shortened: (§2)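 Seeding density was 500 cells/well, and drug exposure lasted 48 hr under standard culture conditions. Read-out used CellTiter-Glo reagent with a 15 min room-temperature incubation before luminescence measurement; AUC and Z-AUC summarize the normalized responses.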

[9] = BET inhibitor-based combinations targeting novel dependencies in MECOM-rearranged (r) AML: AML-194 cell line (AID 2202237; also: nearly all actives have a fitted effect of over 40% in size)
Procedure, shortened: as §1

[10] = qHTS for Inhibitors of the Aldehyde Dehydrogenase Family (ALDH1A2, ALDH1A3, ALDH2, ALDH3A1) (AID 2061307); also: nearly all actives have a fitted effect of over 50% in size
[11] = BET inhibitor-based combinations targeting novel dependencies in MECOM-rearranged (r) AML: MV-4-11 cell line (AID 2202233); also: nearly all actives have a fitted effect of over 45% in size
Procedure, shortened: as §2

[12] = BET inhibitor-based combinations targeting novel dependencies in MECOM-rearranged (r) AML: UCSD-AML1 cell line (AID 2202235); also: series mostly up to about 46 µM; nearly all actives have a fitted effect of over 40% in size
Procedure, shortened: as §2

[13] = BET inhibitor-based combinations targeting novel dependencies in MECOM-rearranged (r) AML: AML-191 cell line (AID 2202236; also: nearly all actives have a fitted effect of over 35% in size)
Procedure, shortened: as §1

Cc1nc2c([nH]1)c(=O)n(C)c(=O)n2Cc1ccco1
Potency [1]: inactive | Potency [2]: inactive

CC1=C(C(=O)O)N2C(=O)[C@@H](NC(=O)C(N)C3=CCC=CC3)[C@H]2SC1 (some centres not stated)
Potency [1]: inactive | Potency [2]: inactive

NC(N)=NCCCCN=C(N)N
Potency [1]: inactive | Potency [2]: inactive

O=C(NOCC1CC1)c1cc(Br)c(F)c(F)c1Nc1ccc(I)cc1Cl
Potency [1]: inactive | Potency [2]: inactive

O=C1CCc2cc(OCCCCc3nnnn3C3CCCCC3)ccc2N1
Potency [1]: inactive | Potency [3]: 0.631 µM (active) | Potency [4]: 0.631 µM (active) | Potency [5]: 7.94 µM (active) | Potency [6]: 16.6 µM (active) | Potency [7]: inactive | Potency [8]: inactive | Potency [9]: inactive

Nc1ccn([C@@H]2O[C@H](CO)[C@@H](O)[C@@H]2O)c(=O)n1
Potency [1]: inactive | Potency [2]: inactive

C[C@H](NC(CCc1ccccc1)C(=O)O)C(=O)N1CCC[C@H]1C(=O)O (some centres not stated)
Potency [1]: inactive | Potency [2]: inactive

CN1Cc2sccc2C(c2ccc(O)c(O)c2)C1 (configuration not stated)
Potency [1]: inactive | Potency [3]: inactive | Potency [10]: inactive | Potency [5]: inactive

CC(C)(Oc1ccc(CCNC(=O)c2ccc(Cl)cc2)cc1)C(=O)O
Potency [1]: inactive | Potency [2]: inactive

Cc1cn([C@H]2CC(N=[N+]=[N-])[C@@H](CO)O2)c(=O)[nH]c1=O (some centres not stated)
Potency [1]: inactive | Potency [2]: inactive

CCC(=O)c1ccc2c(c1)N(CCCN(C)C)c1ccccc1S2
Potency [1]: inactive | Potency [2]: inactive

C=C[C@H]1CN2CC[C@@H]1C[C@@H]2[C@@H](O)c1ccnc2ccc(OC)cc12
Potency [1]: inactive | Potency [2]: inactive

CCN(CC)CCOC(=O)C1(C2CCCCC2)CCCCC1
Potency [1]: inactive | Potency [2]: inactive

N[C@@H](Cc1c[nH]c2ccccc12)C(=O)O
Potency [1]: inactive | Potency [2]: inactive

CC(C)NCC(O)c1cc(O)cc(O)c1 (configuration not stated)
Potency [1]: inactive | Potency [2]: inactive

O=C1NC(=O)C(c2ccccc2)(c2ccccc2)N1
Potency [1]: inactive | Potency [2]: inactive

COc1ccc2c(c1)c(CC(=O)O)c(C)n2C(=O)c1ccc(Cl)cc1
Potency [1]: inactive | Potency [2]: inactive | viability [6]: 114% | Potency [7]: inactive | Potency [11]: inactive | Potency [8]: inactive | Potency [12]: inactive | Potency [13]: inactive | Potency [9]: inactive

NC(=O)N1c2ccccc2C=Cc2ccccc21
Potency [1]: inactive | Potency [2]: inactive

O=C(O)c1cccnc1Nc1cccc(C(F)(F)F)c1
Potency [1]: inactive | Potency [2]: inactive

CC1=C(CC(=O)O)c2cc(F)ccc2/C1=C\c1ccc(S(C)(=O)=O)cc1
Potency [1]: inactive | Potency [2]: inactive

O=c1cc(-c2ccccc2)[nH]c2nc(Cl)ccc12
Potency [1]: inactive | Potency [2]: inactive

NC(N)=[N+]1CCc2ccccc2C1
Potency [1]: inactive | Potency [2]: inactive

NC1CONC1=O (configuration not stated)
Potency [1]: inactive | Potency [2]: inactive

CNCCC(Oc1ccc(C(F)(F)F)cc1)c1ccccc1 (configuration not stated)
Potency [1]: inactive | Potency [2]: inactive

c1ccc2c(c1)CCC[C@H]2Nc1nc2ccccc2[nH]1
Potency [1]: inactive | Potency [2]: inactive

CC(C)NC[C@H](O)c1ccc(O)c(O)c1
Potency [1]: inactive | Potency [2]: inactive
